{"source": "PubChem BioAssay", "key": {"[1]": {"test": "MELAS cybrid and Rieske KO viability enhancers – cell-based, MELAS cybrids, Rieske KO mouse fibroblasts, CellTiter-Glo, primary screen (AID 1508586);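 note: z relative to plate mean and SD of compound and empty wells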", "settings": "low glucose"}, "[2]": {"test": "galactose survival enhancers in mitochondrial complex I cybrids – cell-based, galactose medium, ATP luminescence, primary screen (AID 1645843;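 active = z-score of at least 1.8 in each of two replicates, scored against plate mean and spread of sample wells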;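 note: positive z means more ATP and so rescue of galactose-driven cybrid death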)", "settings": "complex I mutant cybrid cells, 72 h, stronger effect = higher value"}, "[3]": {"test": "blockers of cellular phospholipid synthesis – cell-based, LOPAC library, screen 4, primary screen (AID 1347384; call rule not given here)", "settings": "animal cells, phospholipid biosynthesis inhibition screen; at 10 µM"}, "[4]": {"tested_on": "Hepatitis C virus NS3 helicase", "test": "blockers of NS3h binding to ssDNA – biochemical, fluorescence polarization, LOPAC1280 library, primary screen (AID 687035; in the data active = inhibition above about 37%)", "settings": "Purified HCV NS3 helicase, Cy5-dT15 ssDNA binding fluorescence polarization; stronger effect = higher value; concentration not given here"}, "[5]": {"test": "compounds altering Cy5-DNA-NS3h complex signal – biochemical, LOPAC1280, artefact control for HCV NS3 helicase inhibitor project (AID 687037; call rule not given here)", "settings": "Cy5-DNA-NS3h complex fluorescence interference counterscreen"}, "[6]": {"test": "compounds altering circadian rhythm period length – cell-based, LOPAC library, luminescence reporter (AID 2774; call rule not given here;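 note: values are relative to mean of DMSO wells on each plate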)", "settings": "circadian reporter cells, at 7 µM, actives lie on both sides"}, "[7]": {"molecular_target": "NAD(+) hydrolase SARM1 (Homo sapiens) (UniProt Q6SZW1)", "sequence (Q6SZW1 whole entry, looked up)": "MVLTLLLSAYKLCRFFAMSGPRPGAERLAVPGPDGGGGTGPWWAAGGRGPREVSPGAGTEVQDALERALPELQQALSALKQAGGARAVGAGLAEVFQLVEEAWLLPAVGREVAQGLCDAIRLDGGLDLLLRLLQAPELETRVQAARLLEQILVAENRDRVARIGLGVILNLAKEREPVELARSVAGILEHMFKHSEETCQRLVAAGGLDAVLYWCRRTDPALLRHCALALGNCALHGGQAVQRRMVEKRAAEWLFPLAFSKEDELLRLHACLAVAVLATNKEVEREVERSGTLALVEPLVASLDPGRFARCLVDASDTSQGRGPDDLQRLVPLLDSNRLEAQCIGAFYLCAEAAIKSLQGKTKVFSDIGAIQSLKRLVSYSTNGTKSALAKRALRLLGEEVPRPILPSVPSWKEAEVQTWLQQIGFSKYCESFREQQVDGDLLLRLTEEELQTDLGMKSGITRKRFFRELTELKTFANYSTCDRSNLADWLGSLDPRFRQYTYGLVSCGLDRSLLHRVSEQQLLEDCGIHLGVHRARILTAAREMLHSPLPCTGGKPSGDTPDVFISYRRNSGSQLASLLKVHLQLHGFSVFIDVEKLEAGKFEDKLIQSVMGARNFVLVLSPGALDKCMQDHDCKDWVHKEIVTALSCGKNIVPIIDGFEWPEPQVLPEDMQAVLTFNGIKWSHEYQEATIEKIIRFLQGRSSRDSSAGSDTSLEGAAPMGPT", "test": "blocking NAD cleavage by SARM1 SAM-TIR – cell lysate, NAD-Glo luminescence (AID 1508614;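 active = compound whose remaining NAD level is above about 45 nM, limit read from the data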)", "settings": "SAM-TIR HEK293T lysate NADase, at 1 µM, stronger effect = higher value"}, "[8]": {"settings": "MELAS cybrid survival, CellTiter-Glo 48 h, stronger effect = higher value"}, "[9]": {"settings": "Rieske KO mouse fibroblast survival, CellTiter-Glo 72 h"}}, "note": "The source made the active and inactive calls.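 Rule for the calls, unless noted: active = mean z-score across replicates of 1.96 or higher in either the MELAS or the Rieske mutant cell line; inactive = the rest.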"}
{"smiles": "C[C@H](Cc1cc2c(c(C(N)=O)c1)N(CCCO)CC2)NCCOc1ccccc1OCC(F)(F)F", "values": [{"measurement": "z-score", "setting": "[1]; [8]", "result": "-0.477 (inactive)"}, {"measurement": "z-score", "setting": "[1]; [9]", "result": -0.901}]}
{"smiles": "CC(C)CC(NP(=O)(O)OC1OC(C)C(O)C(O)C1O)C(=O)NC(Cc1c[nH]c2ccccc12)C(=O)O", "note": "(stereo not given)", "values": [{"measurement": "z-score", "setting": "[1]; [8]", "result": "-0.408 (inactive)"}, {"measurement": "z-score", "setting": "[1]; [9]", "result": 0.685}]}
{"smiles": "C=Cc1c(C)c2cc3nc(cc4[nH]c(cc5nc(cc1[nH]2)C(C)=C5CCC(=O)O)c(CCC(=O)OC)c4C)[C@@]1(C)C3=CC=C(C(=O)OC)C1C(=O)OC", "note": "(stereo not given in full)", "values": [{"measurement": "z-score", "setting": "[1]; [8]", "result": "1.85 (inactive)"}, {"measurement": "z-score", "setting": "[1]; [9]", "result": 1.33}]}
{"smiles": "CN1CCN(S(=O)(=O)c2cc(C(=O)NCC3CCCO3)cc(-c3ccccc3)c2)CC1", "note": "(stereo not given)", "values": [{"measurement": "z-score", "setting": "[1]; [8]", "result": "0.139 (inactive)"}, {"measurement": "z-score", "setting": "[1]; [9]", "result": 0.37}, {"measurement": "z-score", "setting": "[2]", "result": "-0.515 (inactive)"}]}
{"smiles": "COc1cccc2c1C(=O)c1c(O)c3c(c(O)c1C2=O)C[C@@](O)(C(=O)CO)C[C@@H]3O[C@@H]1C[C@H](N)[C@@H](O)[C@H](C)O1", "values": [{"measurement": "z-score", "setting": "[1]; [8]", "result": "6.67 (active)"}, {"measurement": "z-score", "setting": "[1]; [9]", "result": -1.72}]}
{"smiles": "CN1[C@@H]2CC[C@@H]1CC(OC(=O)C(CO)c1ccccc1)C2", "note": "(stereo not given in full)", "values": [{"measurement": "z-score", "setting": "[1]; [8]", "result": "0.0633 (inactive)"}, {"measurement": "z-score", "setting": "[1]; [9]", "result": -0.0663}]}
{"smiles": "CC(C)CCN1C(=O)N(C(C)C)C(=O)C12CCN(Cc1ccc(CN3CCCCC3)s1)CC2", "values": [{"measurement": "z-score", "setting": "[1]; [8]", "result": "-0.0425 (inactive)"}, {"measurement": "z-score", "setting": "[1]; [9]", "result": -0.0124}, {"measurement": "z-score", "setting": "[2]", "result": "1.27 (inactive)"}]}
{"smiles": "CC(C)OCCNC1CCc2c(c(C(=O)N(C)Cc3ccccc3)nn2C)C1", "note": "(stereo not given)", "values": [{"measurement": "z-score", "setting": "[1]; [8]", "result": "0.055 (inactive)"}, {"measurement": "z-score", "setting": "[1]; [9]", "result": -0.804}, {"measurement": "z-score", "setting": "[2]", "result": "0.48 (inactive)"}]}
{"smiles": "CC=C(C)C(=O)O[C@H]1[C@H](OC(C)=O)C2(CO)C(CC1(C)C)C1=CCC3C4(C)CCC(OC5O[C@H](C(=O)O)[C@@H](O[C@@H]6O[C@H](CO)[C@@H](O)[C@H](O)[C@H]6O)[C@H](O)[C@H]5O[C@@H]5O[C@H](CO)C(O)[C@H](O)[C@H]5O)[C@](C)(CO)C4CCC3(C)[C@]1(C)C[C@H]2O", "note": "(stereo not given in full)", "values": [{"measurement": "z-score", "setting": "[1]; [8]", "result": 0.702}, {"measurement": "z-score", "setting": "[1]; [9]", "result": 2.95}]}
{"smiles": "COc1ccc(C[C@@H]2c3cc(OC)c(OC)cc3CC[N@+]2(C)CCC(=O)OCCCCCOC(=O)CC[N@@+]2(C)CCc3cc(OC)c(OC)cc3[C@H]2Cc2ccc(OC)c(OC)c2)cc1OC", "values": [{"measurement": "z-score", "setting": "[1]; [8]", "result": "-1.09 (inactive)"}, {"measurement": "z-score", "setting": "[1]; [9]", "result": -0.143}]}
{"smiles": "CC(=O)OCC(=O)[C@@]1(O)CC[C@H]2[C@@H]3CCC4=CC(=O)CC[C@]4(C)C3(F)[C@@H](O)C[C@@]21C", "note": "(stereo not given in full)", "values": [{"measurement": "z-score", "setting": "[1]; [8]", "result": "-0.171 (inactive)"}, {"measurement": "z-score", "setting": "[1]; [9]", "result": -0.231}]}
{"smiles": "CC(C)CC(NP(=O)(O)O[C@@H]1O[C@@H](C)[C@H](O)[C@@H](O)[C@H]1O)C(=O)NC(Cc1c[nH]c2ccccc12)C(=O)O", "note": "(stereo not given in full)", "values": [{"measurement": "outcome", "setting": "[3]", "result": "inactive"}]}
{"smiles": "COc1cc(Br)c(C[N+]2(CCOCCC3CC[C@H]4C[C@@H]3C4(C)C)CCOCC2)cc1OC", "note": "(stereo not given in full)", "values": [{"measurement": "z-score", "setting": "[1]; [8]", "result": "-1.55 (inactive)"}, {"measurement": "z-score", "setting": "[1]; [9]", "result": 0.547}]}
{"smiles": "CN(C)C(=O)N=NC(=O)N(C)C", "values": [{"measurement": "inhibition", "setting": "[4]", "result": "-4% (inactive)"}, {"measurement": "fluorescence ratio (interference)", "setting": "[5]", "result": "1 (inactive)"}, {"measurement": "outcome", "setting": "[3]", "result": "inactive"}]}
{"smiles": "N[C@@H](C(=O)N[C@@H]1C(=O)N2C(C(=O)O)=C(Cl)CC[C@H]12)c1ccccc1", "values": [{"measurement": "z-score", "setting": "[1]; [8]", "result": "0.0513 (inactive)"}, {"measurement": "z-score", "setting": "[1]; [9]", "result": -0.0591}]}
{"smiles": "CN1C[C@H](C(=O)N[C@]2(C)O[C@@]3(O)[C@@H]4CCCN4C(=O)[C@H](Cc4ccccc4)N3C2=O)CC2c3cccc4[nH]cc(c34)C[C@H]21", "note": "(mixture of isomers)", "values": [{"measurement": "z-score", "setting": "[1]; [8]", "result": "0.0487 (inactive)"}, {"measurement": "z-score", "setting": "[1]; [9]", "result": 0.764}]}
{"smiles": "N[C@@H]1CCCCN(c2c(F)cc3c(=O)c(C(=O)O)cn(C4CC4)c3c2Cl)C1", "values": [{"measurement": "z-score", "setting": "[1]; [8]", "result": "0.702 (inactive)"}, {"measurement": "z-score", "setting": "[1]; [9]", "result": -0.618}]}
{"smiles": "CCOC(=O)N1CCC(N2CCc3c(cc(-c4cccc(OC)c4OC)c(=O)n3CC3CC3)C2)CC1", "values": [{"measurement": "z-score", "setting": "[1]; [8]", "result": "-0.362 (inactive)"}, {"measurement": "z-score", "setting": "[1]; [9]", "result": -0.0606}, {"measurement": "z-score", "setting": "[2]", "result": "-0.36 (inactive)"}]}
{"smiles": "N#CC(=C(\\N)Sc1ccccc1N)/C(C#N)=C(/N)Sc1ccccc1N", "values": [{"measurement": "period change", "setting": "[6]", "result": "-0.02 h (inactive)"}, {"measurement": "inhibition", "setting": "[4]", "result": "-1% (inactive)"}, {"measurement": "fluorescence ratio (interference)", "setting": "[5]", "result": "1 (inactive)"}, {"measurement": "outcome", "setting": "[3]", "result": "inactive"}, {"measurement": "z-score", "setting": "[2]", "result": "-1.33 (inactive)"}]}
{"smiles": "C#C[C@]1(OC(C)=O)CC[C@H]2[C@@H]3CCC4=CC(=NO)CC[C@@H]4[C@H]3CC[C@@]21CC", "values": [{"measurement": "z-score", "setting": "[1]; [8]", "result": "0.995 (inactive)"}, {"measurement": "z-score", "setting": "[1]; [9]", "result": 0.685}]}
{"smiles": "O.O.[NH2-].[NH2-].[NH2-].[NH2-].[NH2-].[NH2-].[NH2-].[NH2-].[NH2-].[NH2-].[NH2-].[NH2-].[NH2-].[NH2-].[Ru+4].[Ru+5].[Ru+5]", "values": [{"measurement": "outcome", "setting": "[3]", "result": "inactive"}]}
{"smiles": "CNCC[C@@H](Oc1cccc2ccccc12)c1cccs1", "values": [{"measurement": "z-score", "setting": "[1]; [8]", "result": "-0.177 (inactive)"}, {"measurement": "z-score", "setting": "[1]; [9]", "result": 0.977}]}
{"smiles": "Nc1nc(NC2CC2)c2ncn([C@H]3C=C[C@@H](CO)C3)c2n1", "values": [{"measurement": "z-score", "setting": "[1]; [8]", "result": "1.09 (inactive)"}, {"measurement": "z-score", "setting": "[1]; [9]", "result": -0.0348}, {"measurement": "remaining NAD", "setting": "[7]", "result": "10 nM (inactive)"}]}
{"smiles": "CCOc1ccccc1O[C@@H](c1ccccc1)[C@H]1CNCCO1", "values": [{"measurement": "z-score", "setting": "[1]; [8]", "result": "-0.0519 (inactive)"}, {"measurement": "z-score", "setting": "[1]; [9]", "result": -0.0896}]}
{"smiles": "COc1c(O[C@@H]2O[C@H](CO)[C@@H](O)[C@H](O)[C@H]2O)cc2c(c1OC)-c1ccc(SC)c(=O)cc1[C@@H](NC(C)=O)CC2", "values": [{"measurement": "z-score", "setting": "[1]; [8]", "result": "0.122 (inactive)"}, {"measurement": "z-score", "setting": "[1]; [9]", "result": 0.151}]}
{"smiles": "Cc1cc(=O)c(C(=O)N[C@@H](C(=O)N[C@@H]2C(=O)N3C(C(=O)O)=C(CSc4nnnn4C)CS[C@H]23)c2ccc(O)cc2)c[nH]1", "values": [{"measurement": "z-score", "setting": "[1]; [8]", "result": "0.177 (inactive)"}, {"measurement": "z-score", "setting": "[1]; [9]", "result": -0.0348}, {"measurement": "remaining NAD", "setting": "[7]", "result": "10 nM (inactive)"}]}
